Screens (PubChem)
CBX7 inh: inhibitors of human CBX7 binding to H3K27me3 peptide | AlphaScreen His6-CBX7 / biotin-H3K27me3 peptide binding; active compounds read low | O95931 | normalised signal (fraction of DMSO) (concentration not given with the values) | hit rate 1.1% among 66,000; in the data active = normalised signal below about 0.5
Target sequence (O95931 whole entry, looked up): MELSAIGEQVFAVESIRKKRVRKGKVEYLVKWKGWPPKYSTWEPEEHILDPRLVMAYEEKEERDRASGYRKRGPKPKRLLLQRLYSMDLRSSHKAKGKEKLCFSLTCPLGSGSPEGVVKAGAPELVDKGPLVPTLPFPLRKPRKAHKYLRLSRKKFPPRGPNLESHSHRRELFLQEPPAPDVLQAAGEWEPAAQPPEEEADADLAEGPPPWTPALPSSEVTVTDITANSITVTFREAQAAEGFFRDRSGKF
Starred values were filed as active, the others as inactive. This excerpt belongs to a sample that is enriched for hits.

SMILES | CBX7 inh
COc1ccccc1N1CCN(Cc2nc(-c3ccccc3)no2)CC1 | 1
COc1ccc(CCNc2oc(COc3cccc(C)c3)nc2C#N)cc1OC | 0.462*
Cc1cccc(-c2nc(CN3CCCC(C(=O)NC4CCC(C)CC4)C3)c(C)o2)c1 (stereo not given) | 1.02
Fc1ccc(Nc2c(-c3ccc(Cl)cc3)nc3ncccn23)cc1 | 1.23
CCOc1ccc(-n2cc(-c3ccccc3)c3c(Nc4ccc(OC)c(OC)c4)ncnc32)cc1 | 0.827
Cc1ccc(-n2ncc(C(=O)Nc3ccccc3C(N)=O)c2C2CCN(C(=O)OC(C)(C)C)CC2)cc1 | 1.04
COc1ccccc1Nc1nc(C)nc2sc(C)c(C)c12 | 1.04
CCOC(=O)c1cnc2ccc(OCC)cc2c1N1CCN(c2ccccc2F)CC1 | 0.167*
Cc1nnc(NC(=O)c2ccc(S(=O)(=O)N3CCOCC3)cc2)o1 | 0.51
COC(=O)c1c[nH]n2c(=O)c(Cc3cc(C)ccc3C)c(C)nc12 | 1.32
CCN1CCN(Cc2ccc(NC(=O)Cn3ncc4c3-c3cc(C)ccc3OC4)cc2)CC1 | 1.02
COc1ccc(-c2nnc(NC(=O)c3ccc(S(=O)(=O)N4CC(C)CC(C)C4)cc3)o2)cc1 (stereo not given) | 0.915
COc1ccccc1C(=O)NCCc1c(C)[nH]c2ccc(OC(F)(F)F)cc12 | 0.64
CCn1cnc2cc(NCc3ccc(Cl)cc3Cl)ccc21 | 0.848
CCOCCCNC(=O)c1ccc2c(c1)ncn2-c1cc(C)ccc1OC | 1.15
CCN(CCCNC(=O)CC(C(=O)N1CCc2ccccc21)n1ccnc1)c1cccc(C)c1 (stereo not given) | 0.225*
Cc1ccc(-c2ccc(=O)n(CC(=O)NC3CC3)n2)cc1 | 1.02
O=C(NCCCn1ccnc1)c1cc(-c2cccc(Cl)c2)on1 | 0.98
O=S(=O)(c1ccc(Cl)cc1)c1nc(-c2ccccc2F)oc1N1CCCCCC1 | 0.692
COc1cc(Nc2nc(-c3ccc(-c4ccccc4)cc3)cs2)c(OC)cc1Cl | 0.543
Cc1ccc(NC(=O)[C@H](CCS(C)(=O)=O)N2Cc3ccccc3C2=O)cc1F | 1.01
O=C(Nc1nnc(C2CC2)o1)c1ccc(S(=O)(=O)N2CCOCC2)cc1 | 0.443*
OC(COc1ccc(Br)cc1)Cn1cnc2ccccc21 (stereo not given) | 0.587
COc1ccc(NC(=O)c2c[nH]n3c(=O)cc(C4CCN(C(=O)OC(C)(C)C)CC4)nc23)cc1Cl | 0.958
COc1ccccc1CN1C(=O)Cn2cccc2C1C(=O)NC1CCCCC1C (stereo not given) | 1
SMILES | CBX7 inh
Cc1nc2c(C(=O)NC3CCCC3)c[nH]n2c(=O)c1Cc1ccc(Cl)cc1 | 1.13
O=C(Nc1nnc(-c2ccccc2)o1)c1ccc(Br)cc1 | 0.268*
CC1=Nc2cc(C(=O)N3CCCC3)ccc2Sc2ccc(Cl)cc21 | 0.943
Cc1ccc(C)c(-c2[nH]c(-c3cccc(O)c3)nc2-c2ccccc2)c1 | 0.592
Brc1ccc(OCc2ccccc2)c2ncccc12 | 1.03
Cc1sc2nc(Cc3ccccc3)nc(Nc3cccc(C(F)(F)F)c3)c2c1C | 1.14
Cc1cc(C)n(Cc2ccc(F)cc2)c(=O)c1C#N | 1.13
Cc1cccc(Nc2nc(-c3c(C)nc4ccccn34)cs2)c1 | 1.01
COc1ccc(CCNC(=O)C2CCN(c3ccc(N4CCOCC4)nn3)CC2)cc1OC | 0.975
CN(Cc1ccccc1)S(=O)(=O)c1ccc(C(=O)Nc2nnc(C3CC3)o2)cc1 | 0.501
O=C(NC(C(=O)Nc1cccc(Cl)c1)c1ccccc1)c1ccc(Cl)cc1 (stereo not given) | 1.14
COc1ccc(OC)c(NC(=O)c2c(NCc3cccs3)sc3c2CCCCC3)c1 | 0.427*
Cc1ccc(Nc2c(-c3c(F)cccc3Cl)nc3cccc(C)n23)cc1 | 0.96
Cc1ccccc1Nc1c(-c2ccccn2)nc2cccc(C)n12 | 0.242*
Cc1c(Cl)cccc1NC(=O)C1CC(=O)N(c2ccc(Br)cc2)C1 (stereo not given) | 1.03
Cc1ccc(NC(=O)CC2Oc3ccccc3NC2=O)c(Cl)c1 (stereo not given) | 0.937
COc1ccccc1NC(CNS(=O)(=O)c1ccccc1)c1ccccc1 (stereo not given) | 0.47*
CCc1ccccc1NC(=O)COc1cc(=O)n(CC)c2ccccc12 | 0.895
CCOC(=O)c1[nH]cnc1C(=O)Nc1ccc(OC)cc1 | 0.066*
OCCCNc1ncnc2c1c(-c1ccccc1)cn2-c1cccc(C(F)(F)F)c1 | 0.891
O=C(O)c1[nH]c2ccccc2c1CC(=O)N1CCCCCC1 | 1.04
CCCC1CCC(c2ccc(-c3noc(-c4ccc(O)c(F)c4)n3)cc2)CC1 (stereo not given) | 0.493*
COc1ccc(N2CCN(C3CC(=O)N(c4cccc(Cl)c4)C3=O)CC2)cc1 (stereo not given) | 1.06
CC1(C)CC(=O)c2cnc3cc(-c4ccc(Cl)cc4)nn3c2C1 | 0.98
CCCCOc1cccc(-c2nc3c(C(=O)OC)c[nH]n3c2NC2CCCC2)c1 | 0.197*
SMILES | CBX7 inh
CCOc1ccc(-c2cnc3ccccc3n2)cc1 | 1.16
COC(=O)CNc1c(-c2ccccn2)nc2cnccn12 | 0.984
CCOC(=O)N1CCN(c2c(NC(CC)Cc3ccccc3)c(=O)c2=O)CC1 (stereo not given) | 1.01
Cc1ccc(C)c(-c2[nH]c(-c3ccc(O)cc3)nc2-c2ccccc2)c1 | 0.58
CCn1cc(C(=O)Nc2ccccc2F)c2cc(OC)c(OC)cc2c1=O | 1.04
CCN1C(=O)C(O)(CC(=O)c2ccc(Cl)cc2)c2ccccc21 (stereo not given) | 0.993
Cc1ccc(-c2noc(CN(C(=O)COc3ccc(C(C)C)cc3Br)C(C)C)n2)cc1 | 0.868
Cc1ccn2c(-c3csc(Nc4ccccc4C)n3)c(C)nc2c1 | 1.05
O=C1CC(N2CCN(Cc3ccc4c(c3)OCO4)CC2)C(=O)N1CC(c1ccccc1)c1ccccc1 (stereo not given) | 1.27
O=S(=O)(c1ccc(Cl)cc1)c1nc(-c2ccccc2F)oc1N1CCCCC1 | 0.595
CCOc1ccccc1CNC(=O)CCc1cn(C)c2ccccc12 | 0.845
Cc1ccc(C)c(-n2nnnc2SCC(=O)Nc2ccc(F)cc2)c1 | 1.07
Clc1ccc(-c2cnc(-c3ccncc3)o2)cc1 | 1.07
COC(=O)c1c[nH]n2c(NC3CCCCC3)c(-c3ccc(C)cc3)nc12 | 0.823
CCN(CCCNC(=O)c1nn(-c2ccccc2OC)c(=O)c2ccccc12)c1cccc(C)c1 | 0.481*
Cn1c2ccccc2c2c(C(=O)NCC3COc4ccccc4O3)cn(C3CCCCC3)c(=O)c21 (stereo not given) | 0.889
Cc1ccc(-c2csc(Nc3ccc(F)cc3)n2)cc1 | 0.939
COc1cc2c(cc1OC)C(c1ccc(C(C)(C)C)cc1)NCC2 (stereo not given) | 0.952
CC1CCCCC1NC(=O)c1cc(-c2ccncc2)nc2ccccc12 (stereo not given) | 0.976
CCOc1ccccc1C(=O)NCCc1cc2c(C)ccc(C)c2[nH]c1=O | 1.05
COc1ccc(-c2noc(CCC(=O)Nc3ccc(OC)cc3OC)n2)cc1 | 1.05
CC1CC(C)CN(C(=O)CSc2nnc(-c3ccccc3)o2)C1 (stereo not given) | 0.969
O=C(NCc1ccc2c(c1)OCO2)[C@H](Cc1ccccc1)N1Cc2ccccc2C1=O | 0.439*
